The source made the active and inactive calls. Rule for the calls: active = hit-call score of the fitted dose curve at least 0.9, where 1 is the maximum; inactive = score below 0.9.
Experiments:
[1] = read-out: Interferon-gamma inducible Protein 10 (IP10), CXCL10 (gene 3627); assay: BSK_hDFCGF_IP10: BioMAP Diversity Plus: hDFCGF Assay for Interferon-gamma inducible Protein 10 (IP10) Biomarker Activity (AID 2283053); settings: primary human foreskin fibroblasts; actives raise or lower the signal
Procedure, shortened: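 Human foreskin fibroblast primary cells (hDFCGF system) were dosed with chemical and assayed at 24 h; IP-10 measured by ELISA. Activity fitted bidirectionally relative to DMSO negative control as baseline.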

[2] = read-out: Urokinase-type plasminogen activator receptor (uPAR), PLAUR (gene 5329); assay: BSK_CASM3C_uPAR: BioMAP Diversity Plus: CASM3C Assay for Urokinase-type plasminogen activator receptor (uPAR) Biomarker Activity (AID 2283054); settings: primary human coronary artery smooth muscle cells; actives raise or lower the signal;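 note: cell-surface uPAR protein level quantified by ELISA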
[3] = read-out: Vascular cell adhesion molecule 1 (VCAM1), VCAM1 (gene 7412); assay: BSK_CASM3C_VCAM1: BioMAP Diversity Plus: CASM3C Assay for Vascular cell adhesion molecule 1 (VCAM1) Biomarker Activity (AID 2283055); settings: primary human coronary artery smooth muscle cells; actives raise or lower the signal;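 note: VCAM-1 protein level quantified by ELISA on the cells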
[4] = read-out: Collagen III, COL3A1 (gene 1281); assay: BSK_hDFCGF_CollagenIII: BioMAP Diversity Plus: hDFCGF Assay for Collagen III Biomarker Activity (AID 2283056); settings: primary human foreskin fibroblasts; actives raise or lower the signal
Procedure, shortened: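 Response relative to DMSO, fitted in both directions, reflects ELISA-measured collagen III in human primary skin fibroblasts 24 h after compound addition.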

[5] = read-out: Epidermal growth factor receptor (EGFR), EGFR (gene 1956); assay: BSK_hDFCGF_EGFR: BioMAP Diversity Plus: hDFCGF Assay for Epidermal growth factor receptor (EGFR) Biomarker Activity (AID 2283057); settings: primary human foreskin fibroblasts; actives raise or lower the signal
Procedure, shortened: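 Primary human foreskin fibroblasts were exposed to compound for 24 h, after which cell-surface EGFR was quantified by ELISA. Activity was fitted bidirectionally against the DMSO negative control as baseline.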

[6] = read-out: Interleukin-8 (IL8), CXCL8 (gene 3576); assay: BSK_hDFCGF_IL8: BioMAP Diversity Plus: hDFCGF Assay for Interleukin-8 (IL8) Biomarker Activity (AID 2283058); settings: primary human foreskin fibroblasts; actives raise or lower the signal
Procedure, shortened: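 Fibroblast monolayers (human foreskin, hDFCGF) received test chemical for 24 h before ELISA detection of IL-8; either increases or decreases relative to DMSO count as activity.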

[7] = BSK_hDFCGF_Proliferation: Cell Proliferation Assessment in the BioMAP Diversity Plus: hDFCGF Assay (AID 2283059); settings: primary human foreskin fibroblasts;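 note: curves fitted for both rise and fall of signal versus DMSO baseline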
Procedure, shortened: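 Primary human foreskin fibroblasts, sub-confluent; […]; 10% TCA fix, 0.1% SRB stain, A560 total protein. Gain/loss fitted bidirectionally vs DMSO control.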

[8] = read-out: Macrophage colony-stimulating factor (MCSF), CSF1 (gene 1435); assay: BSK_hDFCGF_MCSF: BioMAP Diversity Plus: hDFCGF Assay for Macrophage colony-stimulating factor (MCSF) Biomarker Activity (AID 2283060); settings: primary human foreskin fibroblasts; actives raise or lower the signal
Procedure, shortened: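 fibroblasts (human foreskin, primary), 24 h post-dose; M-CSF by ELISA; bidirectional fit, DMSO = baseline.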

[9] = BSK_hDFCGF_SRB: Viability Assessment in the BioMAP Diversity Plus: hDFCGF Assay (AID 2283061); settings: primary human foreskin fibroblasts;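 note: cells exposed to compound for 24 h before the read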
Procedure, shortened: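 SRB-based viability read on primary human skin fibroblasts at 24 h: TCA fixation, 0.1% dye, 560 nm. Gain or loss of signal is fitted against the DMSO negative control.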

[10] = read-out: TIMP metallopeptidase inhibitor 1 (TIMP1), TIMP1 (gene 7076); assay: BSK_hDFCGF_TIMP1: BioMAP Diversity Plus: hDFCGF Assay for TIMP metallopeptidase inhibitor 1 (TIMP1) Biomarker Activity (AID 2283062); settings: primary human foreskin fibroblasts; actives raise or lower the signal
Procedure, shortened: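 Bidirectional curve fitting against DMSO baseline yielded this endpoint, based on ELISA detection of TIMP-1 in primary human foreskin fibroblasts exposed to compound for 24 h.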

[11] = read-out: Monokine induced gamma interferon (MIG), CXCL9 (gene 4283); assay: BSK_hDFCGF_MIG: BioMAP Diversity Plus: hDFCGF Assay for Monokine induced gamma interferon (MIG) Biomarker Activity (AID 2283063); settings: primary human foreskin fibroblasts; actives raise or lower the signal
Procedure, shortened: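 Endpoint derived by bidirectional fitting relative to DMSO; MIG quantified via ELISA in primary human foreskin fibroblasts harvested 24 h after dosing.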

[12] = read-out: Matrix Metallopeptidase 1 (MMP1), MMP1 (gene 4312); assay: BSK_hDFCGF_MMP1: BioMAP Diversity Plus: hDFCGF Assay for Matrix Metallopeptidase 1 (MMP1) Biomarker Activity (AID 2283064); settings: primary human foreskin fibroblasts; actives raise or lower the signal
Procedure, shortened: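 hDFCGF primary fibroblasts (human foreskin); chemical added; 24 h; MMP1 by ELISA; bidirectional fit vs DMSO.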

[13] = read-out: Vascular cell adhesion molecule 1 (VCAM1), VCAM1 (gene 7412); assay: BSK_hDFCGF_VCAM1: BioMAP Diversity Plus: hDFCGF Assay for Vascular cell adhesion molecule 1 (VCAM1) Biomarker Activity (AID 2283065); settings: primary human foreskin fibroblasts; actives raise or lower the signal;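 for AC50: VCAM-1 protein level quantified by ELISA after 24 h chemical exposure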
Procedure, shortened: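 Measured after 24 h chemical treatment of primary human skin fibroblasts, VCAM-1 was detected by ELISA and concentration-response analysed in both directions versus DMSO vehicle.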

[14] = read-out: Plasminogen activator inhibitor-1 (PAI1), SERPINE1 (gene 5054); assay: BSK_hDFCGF_PAI1: BioMAP Diversity Plus: hDFCGF Assay for Plasminogen activator inhibitor-1 (PAI1) Biomarker Activity (AID 2283066); settings: primary human foreskin fibroblasts; actives raise or lower the signal
Procedure, shortened: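 Human foreskin fibroblasts in the hDFCGF system were dosed with compound for 24 h; PAI-1 was quantified by ELISA. Bidirectional curve fitting used DMSO as negative control and baseline.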

[15] = read-out: Interferon-gamma inducible Protein 10 (IP10), CXCL10 (gene 3627); assay: BSK_KF3CT_IP10: BioMAP Diversity Plus: KF3CT Assay for Interferon-gamma inducible Protein 10 (IP10) Biomarker Activity (AID 2283068); settings: primary human keratinocytes with fibroblasts; actives raise or lower the signal
Procedure, shortened: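 In a primary skin co-culture of keratinocytes and fibroblasts, IP-10 is quantified by ELISA at 24 h after dosing. SRB staining of parallel wells monitors overt toxicity. Curves are fitted both directions against DMSO.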

[16] = BSK_KF3CT_SRB: Viability Assessment in the BioMAP Diversity Plus: KF3CT Assay (AID 2283069); settings: primary human keratinocytes with fibroblasts;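 note: total protein by sulforhodamine B staining as a cytotoxicity measure; fitted for both signal gain and loss against DMSO baseline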
Procedure, shortened: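 Keratinocytes co-cultured with foreskin fibroblasts (human primary); chemical added, 24 h; fix 10% TCA, stain 0.1% SRB, A560. Bidirectional fit vs DMSO.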

[17] = read-out: Interleukin-1 alpha (IL1a), IL1A (gene 3552); assay: BSK_KF3CT_IL1a: BioMAP Diversity Plus: KF3CT Assay for Interleukin-1 alpha (IL1a) Biomarker Activity (AID 2283070); settings: primary human keratinocytes with fibroblasts; actives raise or lower the signal
Procedure, shortened: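 Chemicals were dosed onto co-cultured human keratinocytes and foreskin fibroblasts, IL-1a was quantified by ELISA at 24 h, and activity was fitted in both directions relative to DMSO controls.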

[18] = read-out: TIMP metallopeptidase inhibitor 2 (TIMP2), TIMP2 (gene 7077); assay: BSK_KF3CT_TIMP2: BioMAP Diversity Plus: KF3CT Assay for TIMP metallopeptidase inhibitor 2 (TIMP2) Biomarker Activity (AID 2283071); settings: primary human keratinocytes with fibroblasts; actives raise or lower the signal
Procedure, shortened: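 Human primary keratinocyte/foreskin fibroblast co-culture dosed with chemical and sampled at 24 h. TIMP-2 levels quantified by ELISA; bidirectional fitting against DMSO negative control as baseline.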

[19] = read-out: Transforming growth factor beta 1 (TGFb1), TGFB1 (gene 7040); assay: BSK_KF3CT_TGFb1: BioMAP Diversity Plus: KF3CT Assay for Transforming growth factor beta 1 (TGFb1) Biomarker Activity (AID 2283072); settings: primary human keratinocytes with fibroblasts; actives raise or lower the signal
Procedure, shortened: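 Human keratinocyte plus foreskin fibroblast primary co-culture, dosed with chemical for 24 h. TGF-b1 quantified by ELISA. Activity fitted bidirectionally against DMSO negative control as baseline.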

[20] = read-out: Intercellular Adhesion Molecule 1 (ICAM1), ICAM1 (gene 3383); assay: BSK_KF3CT_ICAM1: BioMAP Diversity Plus: KF3CT Assay for Intercellular Adhesion Molecule 1 (ICAM1) Biomarker Activity (AID 2283067); settings: primary human keratinocytes with fibroblasts; actives raise or lower the signal
Procedure, shortened: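 Bidirectional curve fitting against a DMSO baseline was applied to ICAM-1 ELISA signal from primary human skin co-cultures harvested 24 h after treatment, with SRB staining of parallel wells for overt cytotoxicity.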

Measured: AC50

CCOC(=O)COc1cc(-n2ncc(C(F)(F)F)c(C)c2=O)c(F)cc1Cl
not listed: [20]
inactive: all other assays above

CC(C)(C)[C@@H](O)[C@@H](Cc1ccc(Cl)cc1)n1cncn1
active: [12] 1.42 µM
not listed: [19] | [20]
inactive: all other assays above

CCOC(=O)C(C)Oc1ccc(Oc2cnc3cc(Cl)ccc3n2)cc1 (stereo not given)
active: [7] 30.6 µM
not listed: [3] | [19] | [20]
inactive: all other assays above

CC(=O)[C@H]1CC[C@H]2[C@@H]3CCC4=CC(=O)CC[C@]4(C)[C@H]3CC[C@]12C
active: [4] 24 µM | [7] 14.7 µM
not listed: [17] | [19] | [20]
inactive: all other assays above

COC(=O)c1ccc(CNS(C)(=O)=O)cc1S(=O)(=O)NC(=O)Nc1nc(OC)cc(OC)n1
not listed: [19] | [20]
inactive: all other assays above

COC(=O)CSc1cc(N=c2sc(=O)n3n2CCCC3)c(F)cc1Cl
not listed: [19] | [20]
inactive: all other assays above

C[C@]12C[C@H](O)[C@H]3[C@@H](CCC4=CC(=O)CC[C@@]43C)[C@@H]1CC[C@@H]2C(=O)CO
active: [12] 1.4 µM
not listed: [8] | [17]
inactive: all other assays above

CC1(C)C(C=C(Cl)Cl)C1C(=O)OCc1cccc(Oc2ccccc2)c1 (stereo not given)
active: [4] 4.2 µM | [5] 8.28 µM | [7] 7.38 µM
not listed: [19] | [20]
inactive: all other assays above

C[C@]12CC[C@@H]3c4ccc(O)cc4C[C@@H](CCCCCCCCCS(=O)CCCC(F)(F)C(F)(F)F)[C@H]3[C@@H]1CC[C@@H]2O (stereo not given in full)
active: [7] 4.75 µM | [14] 1.64 µM
not listed: [20]
inactive: all other assays above

c1ccc(Nc2ccccc2)cc1
active: [5] 34.1 µM
not listed: [19] | [20]
inactive: all other assays above

O=C(Nc1ccc([N+](=O)[O-])cc1Cl)c1cc(Cl)ccc1O
inactive: [3] | [6]
active: [1] 148 nM | [2] 148 nM | [4] 0.148 µM | [7] 0.148 µM | [8] 912 nM | [9] 63 nM | [10] 149 nM | [11] 148 nM | [12] 0.227 µM | [13] 148 nM | [14] 0.148 µM | [20] 1.24 µM | [15] 148 nM | [16] 148 nM | [17] 735 nM | [18] 436 nM

COc1nc(C)nc(NC(=O)NS(=O)(=O)c2ccccc2OCCCl)n1
not listed: [19] | [20]
inactive: all other assays above

C#C[C@]1(O)CC[C@H]2[C@@H]3CCC4=CC(=O)CC[C@@H]4[C@H]3CC[C@@]21CC
not listed: [20]
inactive: all other assays above

Source: PubChem BioAssay (EPA / NIEHS)
